# Data: PubChem BioAssay (NCI)
# This is part of a sample that, as a whole, favours compounds with a hit. Of some 83,000 tested, about 20% had one in any assay.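 How to read the values: 0–100, growth inhibition (40 = 60% inhibited); 0, no net growth; -100 to 0, cell death (-40 = 40% of starting cells died; -100 = all dead).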 A number with no mark means an inactive call. The source made the active and inactive calls. The calls were made as follows: active = growth percent below 10; inactive = the rest.
# Columns and labels:
# Test in all cases: NCI-60 one-dose screen, 48 h (100 = growth as untreated, 0 = no growth, -100 = all killed)
# Conditions in all cases: 10 µM unless noted
# HCT-15 colon = system: HCT-15 colon
# HT29 colon = system: HT29 colon
# SNB-75 CNS = system: SNB-75 CNS
# SNB-19 CNS = system: SNB-19 CNS
# U251 CNS = system: U251 CNS
# PC-3 prostate = system: PC-3 prostate
# SK-MEL-5 melanoma = system: SK-MEL-5 melanoma
# UACC-62 melanoma = system: UACC-62 melanoma
# LOX IMVI melanoma = system: LOX IMVI melanoma
# SK-MEL-28 melanoma = system: SK-MEL-28 melanoma
# SK-MEL-2 melanoma = system: SK-MEL-2 melanoma
# EKVX NSCLC = system: EKVX NSCLC
# SN12C renal = system: SN12C renal
# UO-31 renal = system: UO-31 renal
# TK-10 renal = system: TK-10 renal
# ACHN renal = system: ACHN renal
# CAKI-1 renal = system: CAKI-1 renal
# A498 renal = system: A498 renal
# CCRF-CEM leukemia = system: CCRF-CEM leukemia
# MOLT-4 leukemia = system: MOLT-4 leukemia
SMILES,growth (HCT-15 colon),growth (HT29 colon),growth (SNB-75 CNS),growth (SNB-19 CNS),growth (U251 CNS),growth (PC-3 prostate),growth (SK-MEL-5 melanoma),growth (UACC-62 melanoma),growth (LOX IMVI melanoma),growth (SK-MEL-28 melanoma),growth (SK-MEL-2 melanoma),growth (EKVX NSCLC),growth (SN12C renal),growth (UO-31 renal),growth (TK-10 renal),growth (ACHN renal),growth (CAKI-1 renal),growth (A498 renal),growth (CCRF-CEM leukemia),growth (MOLT-4 leukemia)
C=CCc1c(O)c(C(=O)/C=C/c2ccc(Cl)cc2)c(OC)c2ccoc12,41.3%,36.6%,80.1%,63.2%,37.7%,30.9%,52.6%,48.1%,34.8%,63.5%,15.7%,56.3%,57.2%,51.4%,57.2%,55%,19.5%,46.9%,21.4%,15.3%
CCCCCCCCn1ccc2cc(NC(=O)CN3CCN(c4nc(C)cc(Cl)n4)CC3)ccc21,77.1%,65.3%,87%,102%,92.8%,75.6%,91.1%,76.4%,99.6%,98%,122%,93.6%,99.5%,58.9%,108%,98.1%,87.2%,109%,-34.6% (active),4.97% (active)
CCN(CC)CCCN1C(=O)c2c(c(C)c3c(oc4cc(O)ccc43)c2C)C1=O,-79.2% (active),-61.8% (active),124%,-82.8% (active),-88.8% (active),-67.5% (active),-97.7% (active),95.2%,-93.5% (active),-85.1% (active),98%,108%,-75% (active),90.8%,112%,51.5%,-81% (active),104%,-6.12% (active),-5.26% (active)
C=CCn1cc(-c2nc3ccccc3s2)c2cc(-c3ccc4c5c(cccc35)C(=O)N(N)C4=O)ccc21,98%,105%,85.1%,97.2%,104%,88.2%,96.5%,86.9%,95.9%,109%,102%,82.1%,92.1%,61.3%,152%,92%,75.1%,106%,104%,96.5%
COc1ccc(CC(C#N)c2cc3ccccc3[nH]2)cc1 (stereo not given),91.5%,96.5%,78.2%,92.8%,89.3%,75.6%,91.6%,75%,92%,95%,113%,95.9%,92.7%,61.5%,118%,93.9%,72.6%,84.2%,-27.2% (active),98.1%
OCc1cccc(-c2ccc3ncc(-c4nc(NC5CC5)ncc4F)n3c2)c1,1.06% (active),4.87% (active),-40.8% (active),-0.451% (active),-3.8% (active),-10.3% (active),-77.2% (active),-84.4% (active),-1.7% (active),-45.5% (active),-55.4% (active),2.69% (active),-15.4% (active),-14.1% (active),13.5%,-13.2% (active),1.44% (active),-47.8% (active),-2% (active),-27.8% (active)
COC(C(=O)[C@@H](O)[C@@H](C)O)[C@@H]1Cc2cc3cc(O[C@H]4C[C@@H](O[C@H]5C[C@@H](O)[C@H](O)C(C)O5)[C@H](O)C(C)O4)c(C)c(O)c3c(O)c2C(=O)[C@H]1O[C@H]1C[C@@H](O[C@H]2C[C@@H](O[C@H]3C[C@@H](O)[C@H](OC)C(C)O3)[C@@H](O)C(C)O2)[C@H](O)C(C)O1 (stereo not given in full),8.46% (active),-13.6% (active),-57% (active),12.4%,2.99% (active),11.2%,-36.9% (active),-35.4% (active),-8.28% (active),-34.1% (active),-43.7% (active),12.3%,15.9%,-8.18% (active),-2% (active),4.45% (active),13.7%,-47.5% (active),9.56% (active),-6.79% (active)
Cc1cccc(Cl)c1NC(=O)c1ccc2nc(NC(=O)NCCN(C)C)sc2c1,99.3%,80.1%,23.7%,105%,80.4%,62.2%,67.3%,97.3%,91.5%,87.6%,103%,104%,92%,90.1%,111%,92.9%,95.1%,90.7%,79.4%,80.2%
COc1ccc(-c2nc(SCC(C)C)nc(N/N=C\c3ccc(F)cc3)c2C#N)cc1,85.3%,90.5%,80%,81%,94.5%,84.9%,103%,88.6%,97.4%,98.8%,104%,93.9%,78.6%,67.2%,81.5%,30.3%,91.1%,74.4%,82.3%,88.2%
CC(=O)OC[C@]12CCC(C)(C)C[C@H]1[C@@]1(O)[C@H](O)C[C@@H]3[C@@]4(C)CCCNC(C)(C)[C@@H]4CC[C@@]3(C)[C@]1(C)CC2,111%,109%,115%,97.4%,107%,102%,99.9%,105%,106%,108%,112%,101%,99.5%,85.8%,103%,109%,106%,86.5%,102%,104%
COc1cc(C(=O)n2nc(N3CCN(C)CC3)c3cc(N)ccc32)cc(OC)c1OC,37%,86.8%,39.9%,35.2%,31.2%,50.1%,27.3%,26.2%,35.5%,65.8%,70.9%,34.1%,39.6%,26.4%,59.1%,36.8%,57.3%,-3.79% (active),20.2%,17.3%
O=C1c2ccc3c4ccc5c6c(ccc(c7ccc(c2c37)C(=O)N1CCC[P+](c1ccccc1)(c1ccccc1)c1ccccc1)c64)C(=O)N(CCC[P+](c1ccccc1)(c1ccccc1)c1ccccc1)C5=O,67.9%,26.4%,131%,42.4%,22.3%,56.1%,18.5%,54.5%,17%,15.2%,98.7%,45.6%,70.5%,80.7%,141%,104%,0.659% (active),78.1%,45.9%,46.1%
CC12CCC3c4ccccc4CCC3(CO1)C2 (stereo not given),108%,100%,89.7%,114%,107%,88%,102%,105%,101%,99.9%,109%,107%,98.3%,117%,110%,98.4%,101%,78.9%,86.9%,89.3%
CC1=C(Nc2ccc(N3CCN(C)CC3)cc2)C(=O)c2cncnc2C1=O,94.2%,112%,131%,97.3%,83.6%,21.7%,81.5%,93.8%,-13.6% (active),121%,109%,98.3%,98.5%,86.2%,142%,6.25% (active),87.9%,113%,5.93% (active),-11.9% (active)
COc1ccc(/C=C2\COc3ccc(O)cc3C2=O)c(OC)c1OC,48.8%,68.5%,83%,80.6%,60.8%,77.1%,89.9%,78.7%,44.3%,99.2%,102%,93.9%,66.3%,71.5%,109%,80.1%,68.2%,113%,8.08% (active),73.2%
